{"source": "the supplement of paper PMC4022240", "binders": {"B1": {"name": "H3 112-124 I H A Kme3 Rme V T I M P K D I (peptide)", "chain": "IHAKRVTIMPKDI"}, "B2": {"name": "H3 112-124 I H A Kme2 Rme2s V T I M P K D I (peptide)", "chain": "IHAKRVTIMPKDI"}, "B3": {"name": "H3 112-124 I H A Kme3 Rme2a V T I M P K D I (peptide)", "chain": "IHAKRVTIMPKDI"}, "B4": {"name": "H3 112-124 I H A K R V T I M P Kme2 D I (peptide)", "chain": "IHAKRVTIMPKDI"}, "B5": {"name": "H3 112-124 I H A K R V T I M P Kac D I (peptide)", "chain": "IHAKRVTIMPKDI"}}, "assay_in_all_cases": "peptide microarray binding signal (635 nm), min-max normalized on array (fraction of array maximum); higher = stronger binding", "settings_in_all_cases": "peptide region: H3 112-124", "key": {"[1]": {"biological_target": "T1, HaloTag-ATRX ADD domain (163-292)", "T1 chain": "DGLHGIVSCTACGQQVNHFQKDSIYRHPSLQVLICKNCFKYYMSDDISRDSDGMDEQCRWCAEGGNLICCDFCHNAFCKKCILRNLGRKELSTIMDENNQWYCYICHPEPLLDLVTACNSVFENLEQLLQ", "how_it_was_run": "(§1)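 Within each library, mean intensities of triplicate spots were min-max scaled to give the binding signal. The spots were histone 13-mer peptide–cellulose conjugates on nitrocellulose with a Cy3 tracer, blocked overnight at 4°C. They were then probed for 1 h at 4°C using biotin-labelled HaloTag reader fusions (10 nM to 1 μM) with streptavidin-Alexa Fluor 647 or rabbit histone antibodies (1:10,000 to 1:2,000) with anti-rabbit Alexa 647, and scanned at 635 nm for signal and 532 nm for misprints on an Axon GenePix 4000B.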"}, "[2]": {"biological_target": "HaloTag-ING2 PHD (mouse Ing2 200-280)", "how_it_was_run": "as §1"}, "[3]": {"biological_target": "anti-H3K4me3 antibody ab8580", "how_it_was_run": "as §1"}, "[4]": {"biological_target": "anti-H3K9me3 antibody ab8898", "how_it_was_run": "as §1"}, "[5]": {"settings": "peptide modifications: H3K115me3 H3R116me1, binder concentration: 1:2,000 dilution"}, "[6]": {"settings": "peptide modifications: H3K115me3 H3R116me1, binder concentration: 1:10,000 dilution"}, "[7]": {"settings": "peptide modifications: H3K115me2 H3R116me2s, binder concentration: 1:2,000 dilution"}, "[8]": {"settings": "peptide modifications: H3K115me2 H3R116me2s, binder concentration: 1:10,000 dilution"}, "[9]": {"settings": "peptide modifications: H3K115me3 H3R116me2a, binder concentration: 1:2,000 dilution"}, "[10]": {"settings": "peptide modifications: H3K115me3 H3R116me2a, binder concentration: 1:10,000 dilution"}, "[11]": {"settings": "peptide modifications: H3K122me2, binder concentration: 1:2,000 dilution"}, "[12]": {"settings": "peptide modifications: H3K122me2, binder concentration: 1:10,000 dilution"}, "[13]": {"settings": "peptide modifications: H3K122ac, binder concentration: 1:2,000 dilution"}, "[14]": {"settings": "peptide modifications: H3K122ac, binder concentration: 1:10,000 dilution"}}, "note": "± gives the standard deviation."}
{"binder": "B1", "values": [{"measurement": "peptide microarray binding signal", "setting": "[1]; peptide modifications: H3K115me3 H3R116me1, binder concentration: 50 nM", "result": "0.0052 ± 0.00018"}, {"measurement": "peptide microarray binding signal", "setting": "[1]; peptide modifications: H3K115me3 H3R116me1, binder concentration: 500 nM", "result": "0.00929 ± 0.00049"}, {"measurement": "peptide microarray binding signal", "setting": "[2]; peptide modifications: H3K115me3 H3R116me1, binder concentration: 10 nM", "result": "0.0491 ± 0.0085"}, {"measurement": "peptide microarray binding signal", "setting": "[2]; peptide modifications: H3K115me3 H3R116me1, binder concentration: 100 nM", "result": "0.07016 ± 0.00021"}, {"measurement": "peptide microarray binding signal", "setting": "[3]; [5]", "result": "0.0275 ± 0.0037"}, {"measurement": "peptide microarray binding signal", "setting": "[3]; [6]", "result": "0.0305 ± 0.0067"}, {"measurement": "peptide microarray binding signal", "setting": "[4]; [5]", "result": "0.0215 ± 0.0033"}, {"measurement": "peptide microarray binding signal", "setting": "[4]; [6]", "result": "0.0113 ± 0.0013"}]}
{"binder": "B2", "values": [{"measurement": "peptide microarray binding signal", "setting": "[1]; peptide modifications: H3K115me2 H3R116me2s, binder concentration: 50 nM", "result": "0.006426 ± 2.2e-05"}, {"measurement": "peptide microarray binding signal", "setting": "[1]; peptide modifications: H3K115me2 H3R116me2s, binder concentration: 500 nM", "result": "0.00905 ± 0.00055"}, {"measurement": "peptide microarray binding signal", "setting": "[2]; peptide modifications: H3K115me2 H3R116me2s, binder concentration: 10 nM", "result": "0.0113 ± 0.0004"}, {"measurement": "peptide microarray binding signal", "setting": "[2]; peptide modifications: H3K115me2 H3R116me2s, binder concentration: 100 nM", "result": "0.0135 ± 0.00076"}, {"measurement": "peptide microarray binding signal", "setting": "[3]; [7]", "result": "0.00383 ± 0.0002"}, {"measurement": "peptide microarray binding signal", "setting": "[3]; [8]", "result": "0.00462 ± 0.00022"}, {"measurement": "peptide microarray binding signal", "setting": "[4]; [7]", "result": "0.00335 ± 0.00032"}, {"measurement": "peptide microarray binding signal", "setting": "[4]; [8]", "result": "0.00236 ± 3.7e-05"}]}
{"binder": "B3", "values": [{"measurement": "peptide microarray binding signal", "setting": "[1]; peptide modifications: H3K115me3 H3R116me2a, binder concentration: 50 nM", "result": "0.00345 ± 4.9e-05"}, {"measurement": "peptide microarray binding signal", "setting": "[1]; peptide modifications: H3K115me3 H3R116me2a, binder concentration: 500 nM", "result": "0.00524 ± 0.00015"}, {"measurement": "peptide microarray binding signal", "setting": "[2]; peptide modifications: H3K115me3 H3R116me2a, binder concentration: 10 nM", "result": "0.0172 ± 0.00022"}, {"measurement": "peptide microarray binding signal", "setting": "[2]; peptide modifications: H3K115me3 H3R116me2a, binder concentration: 100 nM", "result": "0.0232 ± 0.0011"}, {"measurement": "peptide microarray binding signal", "setting": "[3]; [9]", "result": "0.00885 ± 0.0017"}, {"measurement": "peptide microarray binding signal", "setting": "[3]; [10]", "result": "0.00451 ± 0.00052"}, {"measurement": "peptide microarray binding signal", "setting": "[4]; [9]", "result": "0.00763 ± 0.0013"}, {"measurement": "peptide microarray binding signal", "setting": "[4]; [10]", "result": "0.00467 ± 0.00017"}]}
{"binder": "B4", "values": [{"measurement": "peptide microarray binding signal", "setting": "[1]; peptide modifications: H3K122me2, binder concentration: 50 nM", "result": "0.0047 ± 8.8e-05"}, {"measurement": "peptide microarray binding signal", "setting": "[1]; peptide modifications: H3K122me2, binder concentration: 500 nM", "result": "0.0148 ± 0.00039"}, {"measurement": "peptide microarray binding signal", "setting": "[2]; peptide modifications: H3K122me2, binder concentration: 10 nM", "result": "0.00567 ± 0.00021"}, {"measurement": "peptide microarray binding signal", "setting": "[2]; peptide modifications: H3K122me2, binder concentration: 100 nM", "result": "0.0168 ± 0.0034"}, {"measurement": "peptide microarray binding signal", "setting": "[3]; [11]", "result": "0.000906 ± 6e-05"}, {"measurement": "peptide microarray binding signal", "setting": "[3]; [12]", "result": "0.000799 ± 8.3e-06"}, {"measurement": "peptide microarray binding signal", "setting": "[4]; [11]", "result": "0.00287 ± 0.00058"}, {"measurement": "peptide microarray binding signal", "setting": "[4]; [12]", "result": "0.00121 ± 2.4e-05"}]}
{"binder": "B5", "values": [{"measurement": "peptide microarray binding signal", "setting": "[1]; peptide modifications: H3K122ac, binder concentration: 50 nM", "result": "0.002508 ± 1.9e-05"}, {"measurement": "peptide microarray binding signal", "setting": "[1]; peptide modifications: H3K122ac, binder concentration: 500 nM", "result": "0.00729 ± 0.0012"}, {"measurement": "peptide microarray binding signal", "setting": "[2]; peptide modifications: H3K122ac, binder concentration: 10 nM", "result": "0.00328 ± 0.00025"}, {"measurement": "peptide microarray binding signal", "setting": "[2]; peptide modifications: H3K122ac, binder concentration: 100 nM", "result": "0.00475 ± 0.0007"}, {"measurement": "peptide microarray binding signal", "setting": "[3]; [13]", "result": "0.00113 ± 0.00025"}, {"measurement": "peptide microarray binding signal", "setting": "[3]; [14]", "result": "0.00137 ± 0.00013"}, {"measurement": "peptide microarray binding signal", "setting": "[4]; [13]", "result": "0.000483 ± 2.4e-05"}, {"measurement": "peptide microarray binding signal", "setting": "[4]; [14]", "result": "0.000692 ± 7.3e-06"}]}
